Source: PubChem BioAssay (EPA / NIEHS)
Active and inactive are the calls of the source. The calls were made as follows: active = hit-call score of the fitted dose curve at least 0.9, where 1 is the maximum; inactive = score below 0.9.

test: APR_HepG2_MitoMass_72hr: Apredica 72-hour HepG2 Assay for Mitochondrial Mass (AID 2282924); settings: high-content imaging, actives raise or lower the signal;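 also: MitoTracker Red CMXRos stain intensity per cell imaged as mitochondrial mass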
Method: APR_HepG2_72hr is a cell-based, multiplexed-readout assay that uses HepG2, a human liver cell line, with measurements taken at 72 hours after chemical dosing in a 384-well plate.APR_HepG2_MitoMass_72hr is one of 10 assay component(s) measured or calculated from the APR_HepG2_72hr assay. It is designed to make measurements of cell phenotype, a form of morphology reporter, as detected with fluorescence intensity signals by HCS Fluorescent Imaging technology.Data from the assay component APR_HepG2_MitoMass_72hr was analyzed into 1 assay endpoint. This assay endpoint, APR_HepG2_MitoMass_72hr, was analyzed with bidirectional fitting relative to DMSO as the negative control and baseline of activity. Using a type of morphology reporter, gain or loss-of-signal activity can be used to understand changes in the signaling. Furthermore, this assay endpoint can be referred to as a primary readout, because this assay has produced multiple assay endpoints where this one serves a signaling function. To generalize the intended target to other relatable targets, this assay endpoint is annotated to the cell morphology intended target family, where the subfamily is organelle conformation.
Cells were treated with dimethyl sulfoxide (DMSO) as a solvent control at a final concentration of 0.5% v/v or with compounds in DMSO with a resulting final DMSO concentration of 0.5% v/v. Compound treatment was done at concentrations of 0.39, 0.78, 1.56, 3.12, 6.24, 12.5, 25, 50, 100, and 200 uM in duplicate on each plate. Cells were treated with compounds for 1, 24, or 72 hr. Carbonyl […] m-chloro-phenylhydrazone (CCCP) and taxol were used as positive controls for mitochondrial function and cytoskeletal stability, respectively; DMSO served as the negative control for this experiment. Cells were fixed by the direct addition of 50 uL formaldehyde in Hank's Balanced Salt Solution (HBSS) to a final concentration of 3.7%. After incubation in the fixation medium for 30 min at room temperature (293-298 K), cells were rinsed twice with HBSS and treated with cell permeabilization buffer (16 uL of 0.5% Triton X-100) for 10 min at room temperature (293-298 K) before labeling. For mitochondrial membrane potential and mitochondrial measurements, pre-fixed cells were incubated with 50 uL of MitoTracker Red CMXRos (Invitrogen) at a concentration of 250 nM for 30 min before fixation. In the remaining cases, post-fixed cells were labeled by incubation with a multiplexed mixture of primary antibodies in HBSS for 60 min at room temperature (293-298 K) to detect immunoreactivity of c-Jun (1:500), phospho-histone H3 (1:100), phospho-histone H2A.x (1:200), p53 (1:400), alpha-tubulin (1:200) and Hoechst 33342 (2 ug/mL). Cells were labeled for multiplexed imaging on two separate plates: a) Hoechst 33342, MitoTracker Red, phospho-histone H3, and alpha-tubulin, and b) Hoechst 33342, phospho-histone H2A.x, and c-Jun. A final rinse with HBSS (50 uL) was performed before analysis. The primary and secondary antibodies for the proteins were phospho-histone H3 (rabbit anti-phospho-histone H3 and FITC-donkey anti-rabbit IgG), phospho-histone H2A.x (mouse anti-phospho-histone H2A.x and FITC-donkey anti-mouse IgG), c-Jun (rabbit anti-phospho-c-Jun and Cy3-donkey anti-rabbit IgG), p53 (sheep anti-p53 and Cy5-donkey anti-sheep IgG), alpha-tubulin (mouse anti-alpha-tubulin and Cy5-donkey anti-mouse IgG). These antibodies are available as the CellCiphr HepG2 assay kit (Millipore).Digital images of each well were captured using a Cellomics ArrayScan VTI (Thermo Scientific Cellomics) (0.8 NA objective, 0.63x optical coupler, and XF-93 filter set) at 20x magnification. The images were acquired using the autofocus feature of the ArrayScan instrument, which entails the following steps. First, the camera focuses on channel 1 (Hoechst 33342), where nuclei are identified. Second, a Z offset of 1 um is used for capturing mitochondria (MitoTracker Red). […]

| SMILES | outcome | AC50 |
| --- | --- | --- |
| CC(C)N1C(=O)N(c2ccccc2)CSC1=NC(C)(C)C | inactive |  |
| O=P(O)(O)CCCl | inactive |  |
| O=C1C2CC=CCC2C(=O)N1SC(Cl)(Cl)Cl (stereo not given) | inactive |  |
| CN=C=S | inactive |  |
| COP(=S)(OC)Oc1ccc([N+](=O)[O-])c(C)c1 | inactive |  |
| CNC(=O)N(C)c1nnc(C(C)(C)C)s1 | inactive |  |
| CCNP(=S)(OC)O/C(C)=C/C(=O)OC(C)C (stereo not given) | inactive |  |
| Clc1cccc(C(Cl)(Cl)Cl)n1 | inactive |  |
| Cc1c(COC(=O)[C@@H]2[C@H](/C=C(\Cl)C(F)(F)F)C2(C)C)cccc1-c1ccccc1 | inactive |  |
| COc1ccc(-c2ccccc2)cc1NNC(=O)OC(C)C | inactive |  |
| N#CN=C1SCCN1Cc1ccc(Cl)nc1 | inactive |  |
| CCNC(=O)NC(=O)C(C#N)=NOC | inactive |  |
| C=C(C)CN(CC)c1c([N+](=O)[O-])cc(C(F)(F)F)cc1[N+](=O)[O-] | inactive |  |
| COCC(=O)N(c1c(C)cccc1C)C(C)C(=O)OC (stereo not given) | inactive |  |
| CN/C(=N\[N+](=O)[O-])NCc1cnc(Cl)s1 | inactive |  |
| CS(=O)(=O)c1cc(C(F)(F)F)ccc1C(=O)c1cnoc1C1CC1 | inactive |  |
| CC(C)(C)C(=O)C(Oc1ccc(Cl)cc1)n1cncn1 (stereo not given) | inactive |  |
| CCOc1cc(C(C)(C)C)ccc1C1COC(c2c(F)cccc2F)=N1 (stereo not given) | inactive |  |
| CCN(CC)C(=O)C(C)Oc1cccc2ccccc12 (stereo not given) | inactive |  |
| COCC(C)N(C(=O)CCl)c1c(C)csc1C (stereo not given) | inactive |  |

| SMILES | outcome | AC50 |
| --- | --- | --- |
| Nc1c(Cl)c(Cl)nc(C(=O)O)c1Cl | inactive |  |
| COc1cc(Cl)c(OC)cc1Cl | inactive |  |
| CC1(C)CCC(=Cc2ccc(Cl)cc2)C1(O)Cn1cncn1 (stereo not given) | inactive |  |
| CC(C)N1C(=O)c2ccccc2NS1(=O)=O | inactive |  |
| CO/N=C(/C1=NOCCO1)c1ccccc1Oc1ncnc(Oc2ccccc2Cl)c1F | inactive |  |
| CCCCOCN(C(=O)CCl)c1c(CC)cccc1CC | inactive |  |
| CCOc1nc(C(Cl)(Cl)Cl)ns1 | inactive |  |
| Cc1cc(C)nc(Nc2ccccc2)n1 | inactive |  |
| O=C(Nc1ccccc1-c1ccc(Cl)cc1)c1cccnc1Cl | inactive |  |
| CC(C)NC(=O)N1CC(=O)N(c2cc(Cl)cc(Cl)c2)C1=O | inactive |  |
| COCc1cnc(C2=NC(C)(C(C)C)C(=O)N2)c(C(=O)O)c1 (stereo not given) | inactive |  |
| CCOc1nc(F)cc2nc(S(=O)(=O)Nc3c(Cl)cccc3Cl)nn12 | inactive |  |
| Cn1c(-c2ccccc2)cc(-c2ccccc2)[n+]1C | inactive |  |
| CC1(C)C(C=C(Cl)Cl)C1C(=O)OC(C#N)c1cccc(Oc2ccccc2)c1 (stereo not given) | inactive |  |
| CCOP(=O)(OCC)Oc1nc(Cl)c(Cl)cc1Cl | inactive |  |
| O=c1n(Cl)c(=O)n(Cl)c(=O)n1Cl | inactive |  |
| CCC(C)n1c(=O)[nH]c(C)c(Br)c1=O (stereo not given) | inactive |  |
| COc1cc(OC)nc(NC(=O)NS(=O)(=O)c2ncccc2OCC(F)(F)F)n1 | inactive |  |
| N#Cc1c[nH]cc1-c1cccc2c1OC(F)(F)O2 |  | 3.5 µM (active) |
| CC(C)Oc1cccc(NC(=O)c2ccccc2C(F)(F)F)c1 | inactive |  |
